Among all 16,000 compounds or so, about 4,000 (25%) were called active. Not shown: some 26% with an inconclusive outcome. The list is a sample of the results. Unmarked numbers belong to inactive results. The call rests on the fitted dose curve; in most records, active means well fitted curve in the direction sought with a large enough effect; inconclusive means small, poorly fitted or top-dose-only effect, or effect the other way; inactive means no such curve, though single readings can be large or run the other way.
On the % scale 0 is the no-effect control and ±100 the full control effect.

The experiment deals with Cytochrome P450 2C9 (Homo sapiens) (UniProt P11712). As to the kind of experiment: Cytochrome panel assay with activity outcomes. The following applies: recombinant CYP, pro-luciferin dealkylation, luminescence, p450-cyp2c9; series mostly up to 57.1 µM; activity, negative = inhibition: at the top concentration.
Chain of Cytochrome P450 2C9 (Homo sapiens) (P11712 whole entry, looked up): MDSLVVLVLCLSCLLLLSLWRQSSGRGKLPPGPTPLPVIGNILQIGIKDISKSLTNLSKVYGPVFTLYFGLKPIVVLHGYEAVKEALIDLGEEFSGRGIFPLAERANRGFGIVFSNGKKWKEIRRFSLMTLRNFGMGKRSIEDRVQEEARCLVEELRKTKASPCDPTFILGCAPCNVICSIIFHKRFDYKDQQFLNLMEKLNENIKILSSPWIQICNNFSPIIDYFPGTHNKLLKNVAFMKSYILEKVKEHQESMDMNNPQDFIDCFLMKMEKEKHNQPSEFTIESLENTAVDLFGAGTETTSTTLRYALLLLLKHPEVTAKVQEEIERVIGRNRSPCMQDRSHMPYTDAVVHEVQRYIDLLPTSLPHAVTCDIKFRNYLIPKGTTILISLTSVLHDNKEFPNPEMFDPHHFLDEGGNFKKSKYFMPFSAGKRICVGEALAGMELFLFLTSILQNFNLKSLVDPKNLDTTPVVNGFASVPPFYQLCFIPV
Consider `COc1ccc(NC(=O)CC#N)cc1OC`, for which the “activity, negative = inhibition” value is -4.95%.
Same read-out and setting: then `CC(C)(C)c1ccc(NS(=O)(=O)c2ccc(N)cc2)cc1`, with -10.7% [at 11.4 µM].
A word on the AC50: it is the concentration giving half of the maximal activity seen. For `CCC(=O)N(Cc1ccco1)c1nc(-c2ccccc2)cs1`, the AC50 was 2.51 µM (active).
On to `Clc1ccc(Cl)c(SCCCN2CCNCC2)c1`, for which the activity, negative = inhibition is -3.39% [at 11.4 µM].
Still for that read-out and setting: next, `COc1ccc(CNc2ccnc(-c3cccnc3)n2)c(OC)c1`: 8.69% [at 2.29 µM]; `C=CCn1c(=O)c2c(nc(-c3ccc(S(=O)(=O)O)cc3)n2C)n(C)c1=O`: 23.6%.
For `O=C(O)CC/C=C\CC[C@H]1[C@@H](N2CCCCC2)[C@@H](O)C[C@@H]1OCc1ccc(-c2ccccc2)cc1`, the AC50 entry was “inactive”.
For the compound `Cc1ccc(OCC(=O)N/N=C\c2c(C)n(C)c3ccccc23)c([N+](=O)[O-])c1`, the “activity, negative = inhibition” value was -12%.
In the case of `Cc1ccccc1S(=O)(=O)Oc1ccccc1C(=O)Oc1ccccc1`, the concentration at half-maximal activity (AC50) was 2.24 µM (active).
In the case of `O=C(NCCN1CCCC1)C1(S(=O)(=O)c2ccc(Cl)cc2)CC1`, the “activity, negative = inhibition” value is -14.8%.
On to `CC(=O)Nc1c2c3c(cccc3n(C)c1=O)C(=O)c1ccccc1-2`, for which the AC50 was 15.8 µM (active).
With `O=c1c(CCc2ccccc2)nc2cncnc2n1Cc1ccc(F)cc1`, the concentration at half-maximal activity (AC50) is 7.94 µM (active).
As to `O=C1c2ccccc2N[C@H](c2cc(Cl)cc(Cl)c2O)N1CCc1ccccn1`, the AC50 was 3.16 µM (active).
As to `Cc1ccc(C(C2C(=O)CC(C)(C)CC2=O)C2C(=O)CC(C)(C)CC2=O)s1`, the AC50 was 28.2 µM (active).
On the same count and under the same terms, next, `CCCCSC(=S)N(C)C1CCS(=O)(=O)C1` (stereo unspecified): 17.8 µM (active); `COc1ccc(C(=O)NC(=S)NC(C)(C)C)cc1Br`: 10 µM (active).
`O=C(NCCN1CCN(C(=O)c2cc3ccccc3oc2=O)CC1)c1cc2ccccc2oc1=O`: the “activity, negative = inhibition” value is -15.3%.
Turning to `Cc1ccc(/C=N/n2c(COc3ccccc3)n[nH]c2=S)s1`, the AC50 was 4.47 µM (active).
For `CCC(c1nnnn1CCOC)N1CCN(C(=O)c2ccco2)CC1` (stereo unspecified), the “activity, negative = inhibition” value was -40.7%.
The same measure, in the same setting: next, `Cc1ccccc1C(=O)Nc1ccc(C(=O)NNC(=O)CCCOc2ccc(Cl)cc2Cl)cc1`: -26.9%.
In the case of `O=C(O)CNCCc1ccccc1`, the “activity, negative = inhibition” value was 12.3% [at 11.4 µM].
Same read-out and setting: next, `c1ccc2oc(C3=NCCN3)cc2c1`: 6.13%; `O=C(c1cccc(F)c1)N1CCC2(CC1)CN(Cc1ccccc1)C2`: -9.48%.
On to `CCCNC(=O)N1N=C(c2ccc(N)cc2)c2cc3c(cc2[C@H]1C)OCO3`, for which the “activity, negative = inhibition” value is -17%.
`Cc1ccc(CS(=O)(=O)CCC(=O)NCc2ccccn2)cc1`: the “activity, negative = inhibition” value was -25.1%.
In the case of `C=CCn1c(COc2ccccc2)nnc1SCC(=O)N/N=C/c1ccc(C)cc1`, the concentration at half-maximal activity (AC50) was 11.2 µM (active).
As for `CN(C)c1ccc(-c2cncnc2Nc2ccccc2)cc1`, the activity, negative = inhibition was -6.76% [at 2.29 µM].
Same read-out and setting: next, `COCC(=O)N1CCC2(CCCN(C(=O)Nc3ccc(OC)cc3)C2)CC1`: 7.89%.
As to `COc1ccc(-n2c(=O)c(-c3ccccc3)nc3cnc(N4CCOCC4)nc32)cc1`, the “activity, negative = inhibition” value is -1.43%.
On the same count and under the same terms, next, `Nc1ccccc1N=Nc1c(S(=O)(=O)O)cc2cc(S(=O)(=O)O)cc(O)c2c1O`: -15.1% [at 11.4 µM].
Regarding `C=C[C@]1(C)C[C@H](OC(=O)CO)[C@]2(C)C3C(=O)CC[C@]3(CC[C@H]2C)[C@H](C)[C@H]1O` (stereo partly specified), the activity, negative = inhibition is 4.64% [at 11.4 µM].
Regarding `C=C[C@H](N)CCC(=O)O`, the AC50 result is “inactive”.
Regarding `COc1ccccc1-c1ccc2ncnc(N3CCOCC3)c2c1`, the activity, negative = inhibition is -16.7% [at 2.29 µM].
Still for that read-out and setting: then `Cc1ccc(SCC(=O)NNC(=O)C2CCCCC2)cc1`, with 7.23%; and `N#Cc1cccc(-c2nccc(NCc3ccccc3)n2)c1`, with -19.1% [at 2.29 µM].
In the case of `CC(C)CO[C@H](c1ccc2c(c1)OCO2)[C@H](C)Br`, the half-maximal activity concentration (AC50) is 2 µM (active).
On to `Cc1nn(Cc2c(F)c(F)c(F)c(F)c2F)c(C)c1NC(=O)c1cccc(COc2ccc(Cl)cc2)c1`, for which the AC50 was 2.82 µM (active).
Regarding `Cc1[nH]n(-c2ccc(S(=O)(=O)O)cc2)c(=O)c1N=Nc1ccccc1`, the “activity, negative = inhibition” value is 21.2% [at 11.4 µM].
On the same count and under the same terms, then `COc1ccc(-c2cc([C@H](O)[C@@H]3CCCCN3)c3ccccc3n2)cc1`, with 3.54% [at 11.4 µM].
Regarding `CCCCc1n[nH]c2c1/C(=N/O)CC(c1ccccc1)C2` (stereo unspecified), the half-maximal activity concentration (AC50) was 2 µM (active).
In the case of `CCn1cnc2sc(C(=O)N3CCN(c4ccc(OC)cc4)CC3)c(C)c2c1=O`, the AC50 is 7.94 µM (active).
On to `Cn1c(CNS(=O)(=O)c2ccc(F)cc2)n[nH]c1=S`, for which the “activity, negative = inhibition” value was -10.4%.
Still for that read-out and setting: then `O=C(CN1C(=O)NC2(CCCC2)C1=O)NCCC1=CCCCC1`, with -10.1%.
As for `CN(C)CCCNc1ncnc2nc[nH]c12`, the activity, negative = inhibition was 3.87% [at 11.4 µM].
For the compound `O=C(NCCN1CCN(Cc2ccccc2)CC1)C1c2ccccc2C(=O)N2CCc3ccccc3C12` (stereo unspecified), the “activity, negative = inhibition” value was -13.4%.
Consider `COCCn1c(=O)c(-c2cccc(C#N)c2)nc2cnc(OCc3ccccc3)nc21`, for which the half-maximal activity concentration (AC50) is 10 µM (active).
Same read-out and setting: then `Cc1cc(NC(=O)C2CCCCC2)nc2c1c(=O)oc1ccccc12`, with 14.1 µM (active).
With `O=C(NCCCN1CCC(Cc2ccccc2)CC1)C1CCN(S(=O)(=O)N2CCOCC2)CC1`, the “activity, negative = inhibition” value was -2.95%.
In the case of `CC(=O)Nc1ccc(N2C(=O)CSC2c2c(F)cccc2Cl)cc1` (stereo unspecified), the half-maximal activity concentration (AC50) is 10 µM (active).
Same read-out and setting: then `CC(=O)Oc1ccc2ccccc2c1C(NC(=O)Cc1ccccc1)c1ccc(Cl)cc1` (stereo unspecified), with 1.78 µM (active); and `COc1ccccc1C1CC(c2c(-c3ccccc3)c3cc(Cl)ccc3[nH]c2=O)=NN1S(C)(=O)=O` (stereo unspecified), with 2.82 µM (active).
`O=C(c1cccc(F)c1)N1CCC2(CCCN(Cc3cc(C(F)(F)F)cc(C(F)(F)F)c3)C2)CC1`: the “activity, negative = inhibition” value was -18.9%.
As for `O=C1CSc2ccc(C(=O)NCCC3=CCCCC3)cc2N1`, the “activity, negative = inhibition” value is -25.7%.
For `COC(=O)c1ccc(NC(=O)c2ccccc2NS(=O)(=O)c2ccccc2)cc1`, the AC50 is 0.2 µM (active).
Regarding `Cn1cc(-c2nc3cnc(N4CCNCC4)nc3n(Cc3ccc(F)cc3)c2=O)c2ccccc21`, the AC50 is 10 µM (active).
For the compound `O=C(/C=C/c1ccccc1)N/C(=C/c1ccccc1)C(=O)Nc1ccccc1O`, the concentration at half-maximal activity (AC50) was 4.47 µM (active).
Consider `O=c1c2ccc(Cl)cc2nc(-c2cccc(C(F)(F)F)c2)n1O`, for which the AC50 is 5.01 µM (active).
Turning to `COC(=O)/C=C\c1cc(O)ccc1O`, the AC50 was 7.94 µM (active).
`COCCNc1ncnc2ccc(-c3ccoc3)cc12`: the activity, negative = inhibition was 0.323% [at 2.29 µM].
`CCOC(=O)c1ccc(N)cc1`: the activity, negative = inhibition was -13.8% [at 25.6 µM].
In the case of `Cc1ccc(C(CC(N)=O)c2ccco2)cc1` (stereo unspecified), the “activity, negative = inhibition” value was -7.64%.

For the origin of these results see PubChem BioAssay AID1851 (National Center for Advancing Translational Sciences (NCATS), 2009).
